From the supplement of paper PMC10338343
± gives the standard deviation.

Assays:
[1] = system: MILI (PIWIL2) piRISC loaded with L1MC piRNA (26 nt); test: pre-steady-state target cleavage rate (min^-1); guide: L1MC piRNA 5'p-UAACUAAAUACUAUGCAAGCUGUAGG; higher = faster piRNA-guided slicing of the target
Outline: (§1)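 With or without 500 nM GTSF1 partner protein, 1 nM active affinity-purified piRISC carrying one synthetic guide was mixed with 0.1 nM transcribed, DNA-blocked target RNA library in HEPES–potassium acetate buffer at 33 °C for 0–8 or 0–960 min. Uncleaved targets were sequenced and normalised to depth and to weakly complementary targets, three trials were pooled, and k3 was capped at 0.0001 min^-1. The pre-steady-state cleavage rate came from a burst-and-steady-state fit.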

[2] = system: EfPiwi piRISC loaded with L1MC piRNA (26 nt); test: pre-steady-state target cleavage rate (min^-1); auxiliary factor: 500 nM Ephydatia muelleri Gtsf1; guide: L1MC piRNA 5'p-UAACUAAAUACUAUGCAAGCUGUAGG; MIWI and MILI are mouse PIWI proteins and EfPiwi is from a freshwater sponge; tags in brackets are library labels; higher = faster piRNA-guided slicing of the target
Outline: as §1

[3] = auxiliary factor: 500 nM mouse GTSF1
[4] = auxiliary factor: none (no GTSF1)

| Sequence | pre-steady-state target cleavage rate [1, 3] | pre-steady-state target cleavage rate [1, 4] | pre-steady-state target cleavage rate [2] |
| --- | --- | --- | --- |
| UCCUGGAUCUGCUUGCAUAGUAUUUAGUAA | 0.22 ± 0.014 | 0.00457 ± 0.0021 | 0.1 ± 0.038 |
| UCCUCGUACAGCUUGCAUUGUAUUUAGUUA | 0.223 ± 0.011 | 0.00719 ± 0.0021 | 0.0163 ± 0.004 |
| UCCUGGAUCAGGUUGCAUACUAUUUAGUUA | 0.0436 ± 0.0082 | 0.00331 ± 0.0025 | 0.00262 ± 0.0019 |
| UCCUGCUACACGAUGCAUAGUAUUUAGUAA | 0.257 ± 0.032 | 0.00703 ± 0.0026 | 0.00352 ± 0.0024 |
| UCCUGGAACAGCUUGCAAAGUAUUAAGUUA | 0.0867 ± 0.015 | 0.00516 ± 0.0022 | 0.00406 ± 0.003 |
| UCCUGGAACACCUUGCAAAGUAUUUAGUUA | 0.0999 ± 0.015 | 0.0069 ± 0.0021 | 0.00814 ± 0.0031 |
| UCCUGGUACAGCUAGCAUAGUAUUUAGUUA | 0.259 ± 0.017 | 0.00964 ± 0.0026 | 0.0085 ± 0.0027 |
| UCCUCCUACUCGUUGCAUAGUAUUUAGUUA | 0.211 ± 0.018 | 0.00864 ± 0.002 | 0.101 ± 0.025 |
| UCCUGCAACAGCUUGCAUAGUAUUAAGUUA | 0.344 ± 0.039 | 0.00432 ± 0.0031 | 0.00881 ± 0.0022 |
| UCCUCCUACAGCUUGCAAUGUAUUUAGUUA | 0.101 ± 0.015 | 0.00693 ± 0.0023 | 0.0107 ± 0.0042 |
| UCCUGCUAGACCUUGCAUAGUAUUUAGUUA | 0.171 ± 0.02 | 0.00811 ± 0.0031 | 0.00526 ± 0.0023 |
| UCCUGGUACAGCUUGCAAACUAUUUAGUUA | 0.0345 ± 0.007 | 0.00378 ± 0.0028 | 0.00276 ± 0.0022 |
| UCCUGGUAUCAGCUUGCAUAGUAUUUAGUUA | 0.252 ± 0.026 | 0.0221 ± 0.0059 | 0.0704 ± 0.018 |
| UCCUGGAACAGCUUGCAUAGUAUUUACGUUA | 0.204 ± 0.027 | 0.00654 ± 0.0028 | 0.00579 ± 0.0024 |
| UCCUCCUACAGCUUGCAUAGUAUUUAUGUUA | 0.162 ± 0.023 | 0.00611 ± 0.0025 | 0.00546 ± 0.0027 |
| UCCUGGAUGAGCUUGCAUAGUAAUUUAGUUA | 0.0721 ± 0.0082 | 0.00789 ± 0.0023 | 0.00357 ± 0.0029 |
| UCCUGGUUGAGCUUGCAUAGUAUUUAGUUA | 0.179 ± 0.017 | 0.0113 ± 0.0033 | 0.0176 ± 0.0053 |
| UCCUGCUACUAGCUUGCAUAGUAUUUAGUUA | 0.176 ± 0.022 | 0.0074 ± 0.0023 | 0.00699 ± 0.0025 |
| UCCUGGAUGUGCUUGCAUAGUAGUUAGUUA | 0.0647 ± 0.01 | 0.0055 ± 0.0027 | 0.0116 ± 0.0041 |
| UCCUGGAUGACCUUGGAUAGUAUUUAGUUA | 0.14 ± 0.013 | 0.00594 ± 0.0024 | 0.00325 ± 0.0032 |
| UCCUGGUUGAGCUUGCAUAGUAUUUAGUAA | 0.196 ± 0.022 | 0.00595 ± 0.0027 | 0.00604 ± 0.0023 |
| UCCUGGAUCAGCUUGCACAGUAUUUAGUUA | 0.157 ± 0.015 | 0.0116 ± 0.003 | 0.0672 ± 0.016 |
| UCCUCCUACAGCUAUGCAUAGUAUUUAGUUA | 0.267 ± 0.02 | 0.00637 ± 0.0022 | 0.0164 ± 0.0055 |
| UCCUCCUAGAGCUUGCAUAGUAUUUAGUUA | 0.232 ± 0.019 | 0.00656 ± 0.0021 | 0.0186 ± 0.0054 |
| UCCUGCUACAGCUUGCUUUGUAUUUAGUUA | 0.183 ± 0.015 | 0.00494 ± 0.0021 | 0.00538 ± 0.003 |

| Sequence | pre-steady-state target cleavage rate [1, 3] | pre-steady-state target cleavage rate [1, 4] | pre-steady-state target cleavage rate [2] |
| --- | --- | --- | --- |
| UCCUGGAACAGCUUGCAUAGUAUUCAGUUA | 0.228 ± 0.042 | 0.00292 ± 0.0026 | 0.00333 ± 0.0018 |
| UCCUGCUACAGCUUCCAAAGUAUUUAGUUA | 0.112 ± 0.015 | 0.00347 ± 0.0025 | 0.00321 ± 0.0019 |
| UCCUGCAUACAGCUUGCAUAGUAUUUAGUUA | 0.554 ± 0.047 | 0.0104 ± 0.0034 | 0.11 ± 0.032 |
| UCCUGGAACAGCUUGCUUACUAUUUAGUUA | 0.0834 ± 0.011 | 0.0029 ± 0.0024 | 0.00758 ± 0.0029 |
| UCCUGGAUCAGCUUGCUUAGUAUUAAGUUA | 0.129 ± 0.016 | 0.00516 ± 0.0021 | 0.00376 ± 0.0025 |
| UCCUGCUACAGCUUGCUUAGUAUAUAGUUA | 0.206 ± 0.028 | 0.00313 ± 0.0023 | 0.0125 ± 0.0047 |
| UCCUGGAUGUGCUUGCAUAGUAUUUAGUUU [g2:g20:cont:t1U] | 0.158 ± 0.016 | 0.0103 ± 0.0037 | 0.052 ± 0.017 |
| UCCUGGAACAGCUUGACAUAGUAUUUAGUUA | 0.213 ± 0.016 | 0.00586 ± 0.0022 | 0.013 ± 0.004 |
| UCCUCCCACAGCUUGCAUAGUAUUUAGUUA | 0.296 ± 0.015 | 0.00691 ± 0.0024 | 0.128 ± 0.029 |
| UCCUGCAUCAGCUUGCAUAGUAUUUAGUUA | 0.322 ± 0.021 | 0.00843 ± 0.0023 | 0.0591 ± 0.011 |
| UCCUGGUACAGCAUGCAUAGUAUUUAGUAA | 0.163 ± 0.02 | 0.00467 ± 0.0031 | 0.00753 ± 0.0032 |
| UCCUCCUACAGCUAGCAUAGUAUUUAGUUA | 0.27 ± 0.019 | 0.00812 ± 0.0022 | 0.0119 ± 0.0038 |
| UCCUGGUACAAGCUUGCAUAGUAUUUAGUUA | 0.196 ± 0.024 | 0.0121 ± 0.0042 | 0.0481 ± 0.014 |
| UCCUGCUACAGCAUUGCAUAGUAUUUAGUUA | 0.286 ± 0.02 | 0.0108 ± 0.0036 | 0.00946 ± 0.0029 |
| UCCUGGAACAGCUUGCAAAGUAAUUAGUUA | 0.131 ± 0.018 | 0.00424 ± 0.0022 | 0.00403 ± 0.002 |
| UCCUGGAACAGCUUGCAUAGUAUUAUGUUA | 0.105 ± 0.026 | 0.00259 ± 0.0025 | 0.00324 ± 0.0021 |
| UCCUGGAAGAGCUUGCAUAGUAUUUAGAUA | 0.182 ± 0.034 | 0.00463 ± 0.0025 | 0.00519 ± 0.0023 |
| UCCUCCUACAGCUUGCAUAAUAUUUAGUUA | 0.292 ± 0.026 | 0.00352 ± 0.0022 | 0.00664 ± 0.0024 |
| UCCUGCAACAGCUUGCAUACUAUUUAGUUA | 0.083 ± 0.011 | 0.00386 ± 0.002 | 0.0112 ± 0.0029 |
| UCCUGGAUGUCGAUGCAUAUUAUUUAGUUA | 0.016 ± 0.0043 | 0.00389 ± 0.0019 | 0.0047 ± 0.0036 |
| UCCUGCUACAGGAUGCAUAGUAUUUAGUAA | 0.301 ± 0.044 | 0.00446 ± 0.0019 | 0.00317 ± 0.0021 |
| UCCUGGAUCAGCUUGCAUAGUUUUUAGUUA | 0.0479 ± 0.0086 | 0.00873 ± 0.0021 | 0.00592 ± 0.0018 |
| UCCUGGAACAGCUUGCAUUGUAUUUAGUAA | 0.17 ± 0.02 | 0.00563 ± 0.0025 | 0.00646 ± 0.0024 |
| UCCUGGAUGAGAUUGCAUAGUAUUUAGUUA | 0.153 ± 0.014 | 0.011 ± 0.0024 | 0.00463 ± 0.0025 |
| UCCUCCUACAGGUUGCAUAGUAUUUUGUUA | 0.137 ± 0.021 | 0.00378 ± 0.0021 | 0.00418 ± 0.0015 |
